# Screening results: PubChem, Broad Institute
# aSyn 5UTR act = Activators working through SNCA 5'UTR binding (MLPCN) | alpha-synuclein 5'UTR reporter, activators screen | activity score, % (tested at 7.5 µM), hits read low | 7.1% of 300,000 active | AID 1814; in the data active means activity score below about -60%
# * marks the source's active call; other numbers are inactive results. A selection follows.
SMILES,aSyn 5UTR act
CN(C)c1ccc(CNc2nc3ccccc3s2)cc1,80
Cc1ccc(OCC(=O)N/N=C/C=C/c2ccco2)c(Br)c1,-64*
c1ccc(-c2cn(CC3CCCCC3)nn2)cc1,-200*
CC(=O)C(/C=N/c1cc(-c2ccc(C)cc2)nn1-c1ccccc1)=C(\C)O,-198*
CC1CCC(NC(=O)c2ccc(NC(=O)CC3SC(N4CCCC4)=NC3=O)cc2)CC1 (stereo not drawn),-129*
COc1ccc(C(=O)N2CCc3ccccc32)cc1,-89*
O=C(CN1C(=O)S/C(=C\C=C\c2ccccc2)C1=O)Nc1cccc(O)c1,-218*
Oc1ccccc1-c1nnc(SCCN2CCOCC2)n1Cc1ccccc1,81
O=C(NNc1nc(-c2ccc(F)cc2)cs1)c1ccccc1,90
Cc1nc2c(sc3nc4c(cc32)COC(C)(C)C4)c(=O)n1CC(=O)NCc1ccco1,-69*
Cc1sc(NC(=O)/C=C/c2ccco2)c(C(=O)O)c1C,-118*
COc1ccc(-c2cc3nc4n(c(=O)c3s2)CCC4)cc1,59
O=C(Oc1ccccc1N1C(=O)C2CCCCC2C1=O)c1ccccc1F (stereo not drawn),-64*
O=C(/C=C/c1ccco1)NC(=S)Nc1nc(-c2ccc(Cl)cc2)cs1,-76*
O=C(NC1CCCC1)c1noc2c1CCCCC2,-134*
COc1ccc2c(c1OC)C(=O)OC2Nc1nc(-c2cc3cc(Br)ccc3oc2=O)cs1 (stereo not drawn),-221*
O=C(CCN1C(=O)S/C(=C\C=C\c2ccccc2)C1=O)Nc1ccc(O)cc1,-204*
Cc1ccc(C(=O)NC(=S)NCC2CCCO2)cc1 (stereo not drawn),-147*
O=C(COc1ccccc1)Nc1ccc(N2CCCCC2)cc1,-74*
Cc1occc1C(=O)Nc1ccc(OCc2ccccc2)cc1,-147*
Cc1ccc(C(=O)CSc2nnc(-c3ccco3)n2Cc2ccccc2)cc1,-97*
Cc1cccc(NC(=S)NC(=O)c2ccco2)c1C,-94*
Cc1cnc(C(=O)Nc2ccc(C(C)C)cc2)cn1,-142*
CC1CCN(c2c(NCc3ccc(C(=O)N4CCc5ccccc54)cc3)c(=O)c2=O)CC1,88
COc1ccc2c(c1)-c1nc(NC(=O)c3cccs3)sc1CC2,-122*
SMILES,aSyn 5UTR act
COc1ccc(/C=N/NC(=S)Nc2ccccc2[N+](=O)[O-])cc1O,-131*
CCn1cc(Br)c(C(=O)Nc2ccc(OC)cc2)n1,-118*
COc1cccc2cc(-c3cn4cccc(C)c4n3)c(=O)oc12,-154*
O=C(Nc1nnc(CCN2CCOCC2)s1)c1ccccc1,-67*
Cc1nn(-c2ccccn2)c2c1-c1nc(N)ncc1CC2,-101*
Cc1cc(C(=O)Nc2ccncc2)ccc1[N+](=O)[O-],-65*
COc1ccccc1C(=O)Nc1nnc(SCC(=O)NCc2ccco2)s1,-67*
CCCCCN=C(C)c1c(O)c2ccccc2oc1=O,-212*
O=C(COc1cccc2cccnc12)Nc1ccccc1,-174*
COc1ccc(/C=C2\OC(=O)c3c(OC)cccc32)cc1OC,-200*
N#Cc1c(NC(=O)c2cnn3cccnc23)sc2c1CCCC2,-99*
CCOCCCNC(=O)c1ccc(Br)cc1,-84*
CCOc1ccc(NC(=O)c2cccnc2C(=O)O)cc1,-109*
CN1CCN(c2ccc(NC(=O)N3CCc4ccccc43)cc2)CC1,70
COc1ccc(NC(=O)c2ccc(C)cc2)c(OC)c1,-189*
Cc1[nH]c(=O)c(C(=O)/C=C/c2ccccc2F)c2c1CCCC2,-364*
O=C1N=C(N2CCCCC2)SC1=C1CCCCC1,-89*
Cc1nc2nc(N)nn2c(C)c1C/C=C/c1ccccc1,46
Cc1ccc(-c2nnc(NC3CCCC3)s2)cc1,-143*
COc1ccc(-c2cc(-c3ccccc3)n[nH]2)c(O)c1,-217*
COc1cc(/C=C/C(=O)NC(C)(C)C)ccc1OCc1ccccc1,59
Cc1ccc(COc2ccc3c(c2)OCO3)cc1,-114*
Cc1ccc2oc(-c3cccc(NC(=O)Cc4cccs4)c3)nc2c1,-71*
O=C(CSc1ccc(F)cc1)Nc1ccc(Br)cc1,-149*
O=C(Nc1nnc(Cc2ccccc2F)s1)Nc1ccccc1F,-99*
SMILES,aSyn 5UTR act
O=C(NCC1CC1(Cl)Cl)Nc1ccc(Cl)c(Cl)c1 (stereo not drawn),-156*
O=C(NC(=S)Nc1ccc2c(c1)OCCO2)c1ccccc1F,-155*
COc1ccc(C2C(=O)c3ccccc3C2=O)c(OC)c1,-265*
CN(C)c1cccc(C(=O)Nc2cccc(F)c2)c1,-175*
CCCCN1CC(O)=C(c2nc3ccccc3s2)C1=N,-167*
CCN(CC)C(=O)Oc1ccc2cc(Br)ccc2c1,-87*
Nc1nn2cc(-c3ccc(Br)cc3)nc2c2ccccc12,-165*
S=C(Nc1ccc2[nH]ccc2c1)NC1CCCCC1,-105*
Cc1cc(C)c(NC(=O)CC(=O)c2ccccc2)c(Cl)c1,-93*
O=C(/C=C/c1ccc(O)cc1)c1ccc(O)cc1O,-244*
O=C(/C=C/c1ccc(OCCCF)cc1)Nc1ccnc(-c2cccnc2)n1,-121*
Clc1ncnc2c1oc1ccccc12,-62*
CCOC(=O)c1ccc(NC(=O)c2cc3c(s2)CCC3)cc1,-154*
COc1ccc(/C=C2\SC(=O)N(CCCC(=O)Nc3ccc(C(=O)O)cc3)C2=O)cc1OC,73
O=C(CSC(=S)N1CCSCC1)c1ccc(Cl)cc1,-152*
CN(C)/C=C1\SC(=S)N(c2ccc(Br)cc2)C1=O,-100*
COc1ccc2cc(/C=N/NC(=O)c3ccc(CN(c4ccc(C)c(C)c4)S(C)(=O)=O)cc3)c(Cl)nc2c1,65
O=C1NC(=O)/C(=C/c2ccc(-c3cccc([N+](=O)[O-])c3)o2)S1,-126*
CC(=O)Nc1nc(C)c(-c2csc(Nc3cccc([N+](=O)[O-])c3)n2)s1,67
O=C(CSc1ncnc2c1oc1ccccc12)c1cccs1,-125*
O=C1NC(=Nc2ccccc2)/C(=C/c2ccco2)S1,-65*
O=C(c1ccc(-c2ccccc2)cc1)N1CCN(c2ccccc2)CC1,-70*
c1ccc(CSc2nnc(Cc3ccccc3)o2)cc1,-71*
CCOC(=O)c1ccc(NC(=O)Nc2ccon2)cc1,64
COc1cc(/C=C2/C(=N)N3OC(C)=CC3=NC2=O)ccc1OCCOc1ccc(C)cc1,-75*
SMILES,aSyn 5UTR act
CCOc1ccc(-n2c(SCc3ccc([N+](=O)[O-])cc3)nnc2-c2ccccc2)cc1,56
CCc1ccc2nc(/N=C(\N)NC(=O)c3ccccc3)nc(C)c2c1,-120*
N/C(=N\OC(=O)c1ccncc1)c1cccc([N+](=O)[O-])c1,-70*
CCN(/C=N/c1sc2c(c1C#N)CCCCC2)CC,-142*
CC(=O)COC(=O)c1ccc2noc(-c3ccccc3)c2c1,-78*
O=C(Nc1ccc2oc(-c3ccccc3)nc2c1)c1ccccc1F,-257*
